Screening results deposited in PubChem by National Center for Advancing Translational Sciences (NCATS).
Rows were chosen to be rich in hits. Some 8.3% of all compounds tested hit in one or more screens of this group.
FMDV antiviral = antivirals against foot and mouth disease virus | FMDV antiviral cell-based qHTS | Potency, µM (series often up to 57.9 µM), usual class: inhibitors | hit rate 1.2% among 410,000 | AID 1159524; calls by dose curve; tested in HEK293T cells; further: read-out not given here; nearly all actives have a fitted effect of over 45% in size
FBPA Giardia inh = blocks Giardia fructose-bisphosphate aldolase activity | A8B2U2 | purified Giardia FBPA | Potency, µM (doses to about 59.6 µM), usual class: inhibitors | hit rate 0.71% among 290,000; further: nearly all actives have a fitted effect of over 55% in size
Target sequence (A8B2U2 whole entry, looked up): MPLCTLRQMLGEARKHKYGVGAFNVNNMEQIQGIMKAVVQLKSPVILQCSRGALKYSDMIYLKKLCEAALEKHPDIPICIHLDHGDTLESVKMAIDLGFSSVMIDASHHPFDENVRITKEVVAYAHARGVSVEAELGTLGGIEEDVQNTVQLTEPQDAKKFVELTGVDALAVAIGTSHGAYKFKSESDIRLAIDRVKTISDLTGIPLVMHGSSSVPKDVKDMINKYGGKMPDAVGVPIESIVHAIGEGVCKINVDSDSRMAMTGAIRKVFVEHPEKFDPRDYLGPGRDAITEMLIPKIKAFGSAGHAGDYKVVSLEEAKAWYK
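Giardia FBPA (40 nM reagent) was preincubated 10 min at RT with compound (up to 57.5 uM final), then substrate plus GAPDH/TPI/NAD/arsenate coupling system with diaphorase/resazurin was added; resorufin fluorescence (525/598 nm) was read after 20 min.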
HCMV antiviral = blocks human cytomegalovirus replication. activity change, negative = inhibition, % at 57.5 µM. hit rate 4.5% among 410,000. HFF cells, HCMV-luciferase reporter, 72 h; active compounds read low; in the data active means activity change below about -60%; inconclusive means no clear call, values can overlap the other calls; inactive means above about -39%
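Compounds were evaluated in HFFs infected with an HCMV luciferase reporter virus (MOI 1 PFU/cell). Luciferase in lysates collected 72 h post infection served as the replication measure.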
HCV inh = blocks hepatitis C virus; Huh7.5.1 HCVcc-Cre infection, luciferase reporter, 44 h; Potency, µM (doses to about 41.8 µM), usual class: inhibitors; hit rate 3.4% among 340,000; AID 651820
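After 44 h co-culture of compound, cells and HCVcc-Cre (~0.5 moi), substrate is added for 15 min at room temperature and luciferase measured over 15 sec. Cells were seeded at 1,000/well and pre-cultured 4 h.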
MARV entry inh = Marburg virus entry inhibition; Marburg virus pseudotyped entry inhibition, cell reporter; Potency, µM (top dose mostly 37.8 µM), hits mostly inhibitors; hit rate 1.8% among 300,000; AID 540276; calls by dose curve; tested in HEK293 cells
Lassa entry inh = blocks Lassa virus binding to or entry into cells; Lassa virus pseudotype entry inhibition, cell reporter; Potency, µM (titrated, usually from 37.9 µM), actives largely listed as inhibitors; hit rate 1.2% among 300,000; calls by dose curve; tested in HEK293 cells; further: nearly all actives have a fitted effect of over 50% in size
Large screens that a line does not name were inactive; ! = not active in a repeat. Unless noted, the call rests on the fitted dose curve; in most records, active means well fitted curve in the direction sought with a large enough effect; inconclusive means small, poorly fitted or top-dose-only effect, or another doubt; inactive means no such curve, though single readings can be large; an effect the other way counts as inactive or inconclusive.

CCOC(=O)Nc1ccc2c(c1)N(C(=O)CN(C)C)c1ccccc1S2	none (no result: FBPA Giardia inh, HCV inh, MARV entry inh, Lassa entry inh)
CC(=O)COc1ccc2c3c(c(=O)oc2c1C)CCCCC3	HCMV antiviral inconclusive, HCV inh 11µM, MARV entry inh inconclusive, Lassa entry inh inconclusive
CC1CCC2(CC1)NC(=O)N(CC(=O)Nc1cccc(S(=O)(=O)N3CCCCC3)c1)C2=O (centres undefined)	HCV inh 25µM (no result: FBPA Giardia inh, MARV entry inh, Lassa entry inh)
COc1ccccc1-c1cc2c(Nc3cc(OC)c(OC)c(OC)c3)nccc2n1C	none (no result: FMDV antiviral, FBPA Giardia inh, HCV inh, MARV entry inh, Lassa entry inh)
NC[C@H](O)c1ccc(O)c(O)c1	FBPA Giardia inh inconclusive, MARV entry inh 14µM!, Lassa entry inh inconclusive
CCc1ccc2[nH]c3nc(N/N=C/c4ccc(O)cc4O)nnc3c2c1	HCMV antiviral -76, HCV inh inconclusive, MARV entry inh 3.5µM, Lassa entry inh inconclusive
Cc1c(OC(C)C(=O)N[C@H](C(=O)O)c2ccccc2)ccc2c3c(c(=O)oc12)CCCC3 (some centres undefined)	FMDV antiviral inconclusive (no result: MARV entry inh, Lassa entry inh)
CCOC(=O)c1cc(-c2ccccc2)sc1NC(=O)CN1C(=O)NC(CC)(c2ccc(F)cc2)C1=O (centres undefined)	HCV inh 10µM, MARV entry inh inconclusive
CN=c1scc(C)n1/N=C/c1ccc2c(c1)OCO2	HCV inh inconclusive, MARV entry inh inconclusive, Lassa entry inh 3.5µM
CCOC(=O)/C=C/CCCC=O	none (no result: FMDV antiviral, HCMV antiviral, HCV inh, MARV entry inh, Lassa entry inh)
CCCCC(=O)Nc1cc(C)c(NC(=O)c2cccs2)cn1	none
O=C(Nc1cc(Cl)ccc1Cl)c1cc(S(=O)(=O)NCCc2ccccc2)ccc1F	none (no result: FBPA Giardia inh, HCV inh, MARV entry inh)
COCCCN1C(=O)C(O)=C(C(=O)c2ccco2)[C@H]1c1ccc(Br)cc1	none (no result: FMDV antiviral, FBPA Giardia inh, HCMV antiviral, HCV inh, Lassa entry inh)
Oc1ccc(C(O)CNCCCCCCNCC(O)c2ccc(O)c(O)c2)cc1O (centres undefined)	MARV entry inh inconclusive (no result: FMDV antiviral, FBPA Giardia inh, HCMV antiviral, HCV inh)
O=C(NCCN1CCOCC1)c1cnn(-c2nccc(-c3ccccc3C(F)(F)F)n2)c1C1CC1	none (no result: FBPA Giardia inh, HCMV antiviral, HCV inh, MARV entry inh, Lassa entry inh)
C[C@@H]1C[C@@H]([C@@H](C)CC2CC(=O)NC(=O)C2)C(=O)[C@@H](C)C1	none (no result: FMDV antiviral, HCMV antiviral, HCV inh, MARV entry inh, Lassa entry inh)
O=c1[nH]c2ccccc2n1C1CCN(C(c2ccccc2OC(F)(F)F)c2nnnn2-c2ccc3c(c2)OCCO3)CC1 (centres undefined)	FMDV antiviral inconclusive, HCMV antiviral -106 (no result: FBPA Giardia inh, HCV inh, MARV entry inh, Lassa entry inh)
CCC1(c2ccc(F)cc2)NC(=O)N(CC(=O)Nc2cccc(S(=O)(=O)N3CCCCC3)c2)C1=O (centres undefined)	HCV inh 10µM, MARV entry inh inconclusive (no result: FBPA Giardia inh)
COc1ccccc1-c1ccnc(-n2ncc(C(=O)N(C)C(C)c3nc(C)cs3)c2C2CC2)n1 (centres undefined)	none (no result: FBPA Giardia inh, HCMV antiviral, HCV inh, MARV entry inh, Lassa entry inh)
O=C(NC1CCCCCC1)c1ccc(=O)n(Cc2ccccc2)n1	HCMV antiviral -66 (no result: MARV entry inh, Lassa entry inh)
Cn1c(=O)c2c(nc(SCc3nc(N)nc(N4CCCCC4)n3)n2C)n(C)c1=O	HCMV antiviral -69, Lassa entry inh inconclusive
CCOC(=O)Nc1ccc2c(c1)N(C(=O)CCN(C)C)c1ccccc1S2	FMDV antiviral inconclusive, HCV inh 13µM, MARV entry inh inconclusive
NCC(O)c1cc(O)c(O)cc1F (centres undefined)	FBPA Giardia inh 5.6µM, MARV entry inh inconclusive
CC(=O)C(C)Oc1ccc2c3c(c(=O)oc2c1C)CCCC3 (centres undefined)	HCV inh 10µM
CNC[C@H](O)c1ccc(O)c(O)c1	FBPA Giardia inh 18µM
COc1ccccc1-c1ccnc(-n2ncc(C(=O)NC3CCCN(Cc4ccccc4)C3)c2C)n1 (centres undefined)	none (no result: FBPA Giardia inh, HCMV antiviral, HCV inh, MARV entry inh, Lassa entry inh)
COc1ccc(Cn2c(O)cc(=O)[nH]c2=O)cc1	HCMV antiviral -88
CCCC(=O)Nc1cc(C)c(NC(=O)c2ccncc2)cn1	Lassa entry inh 2.8µM
CC(C)Oc1ccc(Nc2cc3c(cn2)cc(-c2cccnc2)n3C)cc1	none (no result: FMDV antiviral, FBPA Giardia inh, HCV inh, MARV entry inh, Lassa entry inh)
CCOC(=O)c1cc(-c2ccccc2)sc1NC(=O)CN1C(=O)NC(CC)(c2ccccc2)C1=O (centres undefined)	none
COc1ccc(Nc2nccc3c2cc(-c2ccccc2OC)n3C)cc1	HCMV antiviral -67 (no result: FMDV antiviral, FBPA Giardia inh, HCV inh, MARV entry inh, Lassa entry inh)
O=C(CSc1nc(-c2ccccc2)nc2c1CCCC2)c1ccc(F)cc1	none (no result: FBPA Giardia inh, HCV inh)
COc1cccc(C(c2nnnn2-c2ccc3c(c2)OCCO3)N2CCC(n3c(=O)[nH]c4ccccc43)CC2)c1OC (centres undefined)	HCMV antiviral -97 (no result: FBPA Giardia inh, HCV inh, MARV entry inh, Lassa entry inh)
NC[C@@H](O)c1ccc(O)c(O)c1	FBPA Giardia inh inconclusive, MARV entry inh 14µM (no result: HCMV antiviral, HCV inh, Lassa entry inh)
